# Bioassay records (PubChem)
# L3MBTL1 inh: L3MBTL1 (human) inhibition; Potency, µM (top dose mostly 57.1 µM), without a hit: at the top dose activity, negative = inhibition, usual class: inhibitors; AlphaScreen L3MBTL1–H3K9me1 peptide binding; Q9Y468; 0.66% of 230,000 active; also: % is scaled to controls: 0 for no effect and ±100 for the full control effect; nearly all actives have a fitted effect of over 60% in size
#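 First, the protein-peptide complex forms for 30 min at room temperature (L3MBTL1 50 nM, biotinylated H3K9me1 peptide 75 nM). Next, compounds are pin-transferred and incubated 30 min. Finally, AlphaScreen beads are added and read after 30 min.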
# APE1 inh: blocks human APE1 abasic DNA cleavage. recombinant APE1, TAMRA/BHQ-2 abasic DNA cleavage fluorescence. Potency, µM (top dose mostly 65.8 µM), for the others: at the top dose activity change, negative = inhibition, usual class: inhibitors. 0.35% of 350,000 active. AID 2517;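 also: plate controls were vehicle for no effect and reference inhibitor for full effect; nearly all actives have a fitted effect of over 55% in size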
#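 Quantitative HTS: incision of a TAMRA/BHQ-2 double-stranded substrate bearing a tetrahydrofuran abasic site by 0.75 nM APE1 raises fluorescence. Substrate 50 nM final, added after 15 min compound preincubation at room temperature; progress as third-minus-first kinetic read difference.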
# Pol iota inh: inhibitors of human DNA polymerase iota | Q9UNA4 | Pol iota fluorescent replication assay, 10 min | Potency, µM (titrated, usually from 115 µM), for the others: at the highest dose activity, negative = inhibition, most hits filed as inhibitors | 1% of 390,000 active
# Target sequence (Q9UNA4 whole entry, looked up): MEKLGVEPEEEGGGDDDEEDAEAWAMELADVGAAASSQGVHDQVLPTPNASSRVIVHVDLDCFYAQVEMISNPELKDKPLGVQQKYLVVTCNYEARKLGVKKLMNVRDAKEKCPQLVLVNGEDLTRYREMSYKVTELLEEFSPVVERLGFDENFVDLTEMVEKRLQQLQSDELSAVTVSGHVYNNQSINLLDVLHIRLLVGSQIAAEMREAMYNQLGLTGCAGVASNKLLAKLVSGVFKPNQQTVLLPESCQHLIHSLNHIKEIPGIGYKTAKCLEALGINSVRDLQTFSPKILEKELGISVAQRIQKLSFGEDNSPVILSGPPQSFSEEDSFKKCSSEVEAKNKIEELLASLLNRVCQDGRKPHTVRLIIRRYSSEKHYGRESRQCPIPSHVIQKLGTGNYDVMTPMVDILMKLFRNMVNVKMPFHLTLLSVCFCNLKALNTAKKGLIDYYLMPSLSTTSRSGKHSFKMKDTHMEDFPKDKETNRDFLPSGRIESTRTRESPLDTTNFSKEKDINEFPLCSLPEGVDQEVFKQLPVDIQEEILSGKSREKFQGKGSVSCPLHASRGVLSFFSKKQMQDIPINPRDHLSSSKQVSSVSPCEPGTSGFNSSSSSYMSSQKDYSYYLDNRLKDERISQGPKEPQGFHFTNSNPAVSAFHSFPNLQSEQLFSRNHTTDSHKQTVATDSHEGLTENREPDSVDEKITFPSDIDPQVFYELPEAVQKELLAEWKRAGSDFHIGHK
#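 Pol iota at 10 nM preincubated 15 min with compounds at room temperature; reaction started with fluorescent substrate, 50 nM final. Fluorescence read kinetically at 0 and 10 min; buffer-only wells as negative control.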
# Pol kappa inh-1: blocks human DNA polymerase kappa activity; Q9UBT6; purified Pol kappa, fluorescent DNA synthesis assay, 10 min; Potency, µM (doses to about 107 µM), inactives show at the highest dose activity, negative = inhibition, usual class: inhibitors; 0.53% of 400,000 active; AID 588579; also: % is scaled to controls: 0 for no effect and ±100 for the full control effect
#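 Fluorescent qHTS in 1536-well format: enzyme (10 nM) and compound sat 15 min at room temperature before 50 nM substrate (final) was added. Signal taken at 0 and 10 min; no-enzyme buffer wells were negative controls.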
# POLB inh: inhibitors of human DNA polymerase beta; P06746; Pol beta primer extension/strand displacement, fluorescence kinetic; Potency, µM (titrated, usually from 114 µM), for the others: at the top dose activity change, negative = inhibition, most hits filed as inhibitors; 1.3% of 340,000 active; AID 485314; also: % is scaled to controls: 0 for no effect and ±100 for the full control effect
#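 Pol beta (10 nM) was preincubated with compound for 15 min at room temperature. The reaction was then started with 50 nM substrate and read immediately and after a further 10 min at room temperature.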
# Pol eta inh-1: DNA polymerase eta (human) inhibition. recombinant Pol eta, fluorescent DNA replication assay. AID 588591. Potency, µM (series often up to 114 µM), without a hit: at the top dose activity change, negative = inhibition, actives largely listed as inhibitors. 1.2% of 390,000 active; also: % is scaled to controls: 0 for no effect and ±100 for the full control effect
#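 Fluorescent replication assay: 50 nM final substrate added after a 15 min room-temperature compound preincubation with 10 nM enzyme. Signal taken at 0 min and again at 10 min.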
# Pol iota confirm: Inhibitors of human DNA polymerase iota, confirmation | AID 720496 | shares compounds with Pol kappa inh-1 | Potency, µM, actives largely listed as inhibitors | 77% of 1,500 active | Pol iota primer extension, TAMRA/BHQ fluorescence
# Pol kappa inh-2: confirmation of human DNA polymerase kappa inhibitors; 76% of 920 active; Potency, µM, usual class: inhibitors; purified Pol-kappa, fluorescent strand-displacement substrate; shares compounds with Pol eta inh-1
# Pol eta inh-2: Pol eta (human) inhibition, cherry-pick confirmation; shares compounds with Pol eta inh-1; Pol eta primer extension, TAMRA/BHQ fluorescence, 10 min; Potency, µM, most hits filed as inhibitors; 64% of 2,600 active; AID 720502
# Numbers without * were called inactive; ? = inconclusive; / = no result given; [ ] = dose if it differs, or a comment. Shown are actives, neighbours in structure and some others; about 2.5% of the full set was active somewhere. Calls follow the shape of the dose curve; as a rule, active = well fitted curve in the direction sought with a large enough effect; inconclusive = small, poorly fitted or top-dose-only effect, or another doubt; inactive = no such curve, though single readings can be large; an effect the other way counts as inactive or inconclusive. Potency is read from the fitted curve at half-maximal effect.
SMILES,L3MBTL1 inh,APE1 inh,Pol iota inh,Pol kappa inh-1,POLB inh,Pol eta inh-1,Pol iota confirm,Pol eta inh-2,others
CCOc1cc(/C=C2/NC(=S)NC2=O)ccc1OCc1ccc([N+](=O)[O-])cc1,-2%,0%,?,-4%,?,?,?,/,
O=C(Nc1ccc(NC(=O)c2ccco2)c(Cl)c1)c1ccc2c(c1)OCCO2,/,?,?,?,?,?,?,/,
CC1(OC(=O)C2CCCC2)C(=O)C=C2C=C3CCCN3C=C2C1=O (stereo not drawn),/,2%[12.4 µM],/,/,/,/,/,/,
Cc1ccc(-c2c(C(=O)N/N=C/c3cccnc3)nnn2-c2nonc2N)cc1,/,25%,14%,1%,1%,-11%,/,/,
COc1ccc(/C=C2/SC(=S)N(c3ccc(S(=O)(=O)Nc4nccs4)cc3)C2=O)cc1,/,-3%,22µM*,50µM*,-22%,25µM*,?,67*,
CCSc1nnc(NC(=O)CSc2sc3c(O)cc(=O)[nH]c3c2C#N)s1,/,6%[12.4 µM],3.5µM*,20µM*,35µM*,3.5µM*,42*,24*,Pol kappa inh-2=9.5*
O=c1nc2cccc3c2=c(/c1=C(\O)c1ccccc1)c1ccccc1c3=O,-29%,23%,45%,7%[60.1 µM],10µM*,50µM*,?,/,
Cc1ccc2c(nc3s/c(=C\c4ccc(-c5ccccc5C(=O)O)o4)c(=O)n32)c1C,/,?,15%,?,20µM*,10µM*,75*,17*,Pol kappa inh-2=24*
CCOc1ccccc1Oc1coc2cc(O)ccc2c1=O,6%,-2%,10%,2%,42%,-16%,/,/,
COc1ccccc1NC(=O)c1cc2ccccc2o/c1=N\O,4%,0%,79µM*,-39%,20µM*,?,?,/,
COc1ccccc1N(CC(=O)NCc1ccc2c(c1)OCO2)C(=O)CCC(=O)Nc1nccs1,/,45%[12.4 µM],18%,-8%,5%,-10%,/,/,
O=[N+]([O-])c1ccc(O/N=[N+](\[O-])N2CCCC2)c([N+](=O)[O-])c1,/,/,?,-18%,/,/,/,/,
CCN(CCCNc1cc2c(c(N)c1S(=O)(=O)O)C(=O)c1ccccc1C2=O)c1ccccc1,/,/,/,/,/,25µM*,67*,76*,Pol kappa inh-2=?
CNS(=O)(=O)c1ccc(NC(=S)Nc2ccc3c(c2)OCO3)cc1,14%,1%,121%,-3%,2%,-8%,/,/,
O=P(c1ccccc1)(c1ccccc1)c1cc(S(=O)(=O)O)ccc1O,/,-96%,25µM*,?,10µM*,20µM*,24*,60*,Pol kappa inh-2=42*
CCSc1nnc(NC(=O)c2ccco2)s1,2%,0%,10%,2%,2%,-4%,/,/,
CCN1CCc2c(sc(NC(=O)CSc3ccccc3)c2-c2nc3ccccc3s2)C1,/,/,-9%,-6%,2%,-10%,/,/,
Cc1cc[n+](CCC2CCCCC2)cc1,/,/,-12%,5%,/,/,/,/,
Cc1ccc(C(=O)O)cc1N1C(=O)c2cccc3c([N+](=O)[O-])ccc(c23)C1=O,22µM*,-25%,16µM*,40µM*,18µM*,10µM*,27*,30*,Pol kappa inh-2=6.7*
COc1ccc(-n2c(SCC(=O)Nc3nccs3)nnc2-c2ccc(Cl)cc2)cc1,/,/,13%,0%,/,?,?,/,
Cc1ccc(-n2nc3c(=O)n(C(C)C(=O)NCc4ccccc4C)nc(C)c3c2C)cc1 (stereo not drawn),/,/,-25%,-10%,45µM*,89µM*,75*,?,Pol kappa inh-2=67*
COc1cc(C=NNc2ccc(S(=O)(=O)Nc3ccccc3C(=O)O)cc2[N+](=O)[O-])ccc1O,?,?,?,-27%,/,50µM*,75*,19*,
COc1cc2c(cc1OC)C(=O)C(Br)CC2 (stereo not drawn),/,/,/,/,/,20µM*,67*,?,
C/C(=C/CCC(C)(O)C1CC[C@@]2(C)[C@@H]3CC=C4[C@@H](CC[C@H](O[C@H]5O[C@@H](CO)[C@H](O)[C@@H](O)[C@@H]5O)C4(C)C)[C@]3(C)C(=O)C[C@]12C)CO[C@@H]1O[C@H](CO)[C@@H](O)[C@H](O)[C@H]1O (stereo partly drawn),2%,-9%,2%,-11%,/,-8%,/,/,
COc1cccc(NC(=O)CN(C)C(=O)c2cc3c(s2)CCC3)c1,8.9µM*,?,22µM*,32µM*,/,3.5µM*,34*,76*,
SMILES,L3MBTL1 inh,APE1 inh,Pol iota inh,Pol kappa inh-1,POLB inh,Pol eta inh-1,Pol iota confirm,Pol eta inh-2,others
OCC1(CO)COC(C(Cl)(Cl)Cl)OC1,/,/,/,3%[19.4 µM],/,/,/,/,
O=C(CSCCO)Nc1cccc(C(F)(F)F)c1,6%,3%,-12%[58.9 µM],-2%,-23%,-18%,/,/,
Nc1nc2ccccc2n1CCOc1ccc(Br)cc1,/,0%,28%,6%,18%,-6%,/,/,
C/C(CCC(=O)OC[C@@H]1O[C@H](C#Cc2ccccc2)C=C[C@@H]1Oc1ccc(C)cc1)=N/OC[C@@H](C)[C@H](OCc1ccccc1)C(C)C,/,29%[12.4 µM],/,/,/,/,/,/,
C=CCOC(=O)c1cc(-c2ccc(/C=C3\C(=O)NC(=O)C(C#N)=C3C)o2)ccc1Cl,/,?,?,28µM*,13µM*,3.5µM*,67*,30*,
CC(C)(C)c1ccc(/C=N/N2C(=O)CSC2=S)cc1,/,-14%,?,-17%,4%,-16%,/,/,
Cc1ccc2nc(/C(C#N)=C\c3ccc(N4CCCCC4)c([N+](=O)[O-])c3)[nH]c2c1,/,1%,?,-11%,25µM*,-14%,38*,60*,Pol kappa inh-2=47*
O=C(O)c1ccccc1NS(=O)(=O)c1ccc(NNC(=S)Nc2ccc(OC(F)F)cc2)c([N+](=O)[O-])c1,/,13%,?,?,89µM*,25µM*,75*,76*,
